# Measured values from publication PMC7862700, “An all-to-all approach to the identification of sequence-specific readers for epigenetic DNA modifications on cytosine”.
# What was measured:
# Test in all cases: DAPPL (digital affinity profiling via proximity ligation, sequencing); 10 mM Tris-HCl pH 7.5, 50 mM NaCl, 1 mM DTT, 4% glycerol, room temperature, 30 min; GST-TFs on glutathione beads, 16-mer random dsDNA library, 0.1% formaldehyde crosslink after washing; high values mean tight binding
# [1] = molecular target: T1, FLI1 (Homo sapiens, UniProt Q01543 1-452); details: protein: recombinant; tags: N-terminal GST; dsDNA, one strand shown
# T1 sequence: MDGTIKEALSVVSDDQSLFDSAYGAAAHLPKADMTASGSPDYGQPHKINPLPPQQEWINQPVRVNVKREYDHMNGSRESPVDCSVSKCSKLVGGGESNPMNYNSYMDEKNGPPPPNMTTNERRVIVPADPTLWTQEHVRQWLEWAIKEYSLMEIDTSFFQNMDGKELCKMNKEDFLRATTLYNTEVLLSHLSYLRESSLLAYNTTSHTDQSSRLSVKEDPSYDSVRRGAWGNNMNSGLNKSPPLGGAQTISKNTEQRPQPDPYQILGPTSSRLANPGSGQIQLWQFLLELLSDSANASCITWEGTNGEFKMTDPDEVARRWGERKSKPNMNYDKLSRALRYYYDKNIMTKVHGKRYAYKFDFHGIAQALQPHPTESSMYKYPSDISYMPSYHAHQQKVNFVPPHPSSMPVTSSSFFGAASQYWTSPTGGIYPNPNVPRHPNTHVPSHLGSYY
# Procedure, shortened: (§1)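 Sequencing on an Illumina NextSeq500 followed washing, crosslinking with 0.1% formaldehyde, proximity ligation (BsaI/T4 ligase, 1 h, 37 °C) and PCR amplification of pools that had been incubated for 30 min at room temperature with 200 nmole of a random double-stranded 16-mer DNA library in Tris/NaCl/DTT/glycerol buffer. Each pool held DNA-barcoded human transcription factors, expressed in yeast as GST fusions and captured on glutathione beads, plus a tag-only sample. Binding signal is a hexamer's read frequency for a factor divided by its frequency in the tag-only sample.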
# [2] = molecular target: T2, ELK1 (Homo sapiens, UniProt P19419 1-428); details: protein: recombinant; tags: N-terminal GST; dsDNA, one strand shown
# T2 sequence: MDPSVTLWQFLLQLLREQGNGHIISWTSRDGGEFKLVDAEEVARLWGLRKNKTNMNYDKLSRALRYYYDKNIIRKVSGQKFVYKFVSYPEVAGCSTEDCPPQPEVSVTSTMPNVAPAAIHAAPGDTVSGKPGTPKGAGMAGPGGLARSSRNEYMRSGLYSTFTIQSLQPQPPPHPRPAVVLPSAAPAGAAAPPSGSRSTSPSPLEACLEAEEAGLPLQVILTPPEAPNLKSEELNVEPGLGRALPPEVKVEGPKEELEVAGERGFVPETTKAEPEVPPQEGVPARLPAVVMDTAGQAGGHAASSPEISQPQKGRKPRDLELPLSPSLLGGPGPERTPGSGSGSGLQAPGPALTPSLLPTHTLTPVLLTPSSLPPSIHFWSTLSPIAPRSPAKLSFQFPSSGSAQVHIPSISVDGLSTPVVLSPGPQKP
# Procedure, shortened: as §1
# [3] = molecular target: T3, GABPA (Homo sapiens, UniProt Q06546 1-454); details: protein: recombinant; tags: N-terminal GST; dsDNA, one strand shown
# T3 sequence: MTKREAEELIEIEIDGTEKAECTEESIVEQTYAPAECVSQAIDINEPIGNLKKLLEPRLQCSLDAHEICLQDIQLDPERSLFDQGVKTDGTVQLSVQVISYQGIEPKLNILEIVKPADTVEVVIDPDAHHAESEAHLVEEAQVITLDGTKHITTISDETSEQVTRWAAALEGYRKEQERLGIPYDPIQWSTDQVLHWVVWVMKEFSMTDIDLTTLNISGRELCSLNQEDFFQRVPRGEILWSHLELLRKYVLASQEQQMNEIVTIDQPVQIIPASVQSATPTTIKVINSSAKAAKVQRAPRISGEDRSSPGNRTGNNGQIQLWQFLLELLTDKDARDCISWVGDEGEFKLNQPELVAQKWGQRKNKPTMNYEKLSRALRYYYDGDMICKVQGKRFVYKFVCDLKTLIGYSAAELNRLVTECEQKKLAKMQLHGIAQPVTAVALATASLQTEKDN
# Procedure, shortened: as §1
# [4] = molecular target: T4, ERG (Homo sapiens, UniProt P11308 1-479); details: protein: recombinant; tags: N-terminal GST; dsDNA, one strand shown
# T4 sequence: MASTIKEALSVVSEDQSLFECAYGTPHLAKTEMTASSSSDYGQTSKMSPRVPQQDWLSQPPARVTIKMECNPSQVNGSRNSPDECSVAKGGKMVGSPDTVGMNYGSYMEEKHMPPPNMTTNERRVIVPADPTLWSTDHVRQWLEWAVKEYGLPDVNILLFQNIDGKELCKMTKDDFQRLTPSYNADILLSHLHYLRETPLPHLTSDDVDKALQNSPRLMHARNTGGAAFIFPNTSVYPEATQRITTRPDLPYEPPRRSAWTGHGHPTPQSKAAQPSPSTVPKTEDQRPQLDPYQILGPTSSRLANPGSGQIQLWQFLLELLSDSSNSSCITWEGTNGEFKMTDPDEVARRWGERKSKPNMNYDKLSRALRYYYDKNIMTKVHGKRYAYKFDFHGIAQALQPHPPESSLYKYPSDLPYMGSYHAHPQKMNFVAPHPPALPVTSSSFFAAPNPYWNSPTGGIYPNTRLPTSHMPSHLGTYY
# Procedure, shortened: as §1
# [5] = molecular target: ELF1 (Homo sapiens, UniProt P32519 1-619); details: protein: recombinant; tags: N-terminal GST; dsDNA, one strand shown
# Chain of ELF1 (P32519 whole entry): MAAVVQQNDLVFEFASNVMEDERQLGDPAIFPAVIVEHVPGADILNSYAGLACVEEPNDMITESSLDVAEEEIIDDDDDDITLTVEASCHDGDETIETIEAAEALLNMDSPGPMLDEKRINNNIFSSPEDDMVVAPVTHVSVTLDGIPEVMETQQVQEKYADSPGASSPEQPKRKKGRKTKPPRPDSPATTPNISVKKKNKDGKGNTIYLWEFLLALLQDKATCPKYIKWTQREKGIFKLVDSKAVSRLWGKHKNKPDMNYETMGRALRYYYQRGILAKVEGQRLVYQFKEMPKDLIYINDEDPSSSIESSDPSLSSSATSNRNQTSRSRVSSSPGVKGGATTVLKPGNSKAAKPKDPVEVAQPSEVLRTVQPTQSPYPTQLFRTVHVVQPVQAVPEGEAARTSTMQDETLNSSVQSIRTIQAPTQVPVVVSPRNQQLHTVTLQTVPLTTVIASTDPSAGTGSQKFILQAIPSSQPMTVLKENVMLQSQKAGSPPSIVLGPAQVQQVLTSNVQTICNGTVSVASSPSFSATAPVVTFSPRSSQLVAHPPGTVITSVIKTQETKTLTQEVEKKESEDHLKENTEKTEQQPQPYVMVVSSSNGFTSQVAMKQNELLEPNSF
# Procedure, shortened: as §1
# [6] = molecular target: T5, EHF (Homo sapiens, UniProt Q9NZC4 1-300); details: protein: recombinant; tags: N-terminal GST; dsDNA, one strand shown
# T5 sequence: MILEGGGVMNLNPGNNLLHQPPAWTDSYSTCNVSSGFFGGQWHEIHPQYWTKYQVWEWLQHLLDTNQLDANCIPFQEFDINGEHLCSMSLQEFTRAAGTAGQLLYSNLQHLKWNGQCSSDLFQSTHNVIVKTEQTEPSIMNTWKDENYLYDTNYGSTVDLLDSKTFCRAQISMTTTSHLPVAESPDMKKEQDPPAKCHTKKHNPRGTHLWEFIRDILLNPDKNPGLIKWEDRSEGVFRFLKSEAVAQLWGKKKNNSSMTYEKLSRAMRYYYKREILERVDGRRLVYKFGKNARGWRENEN
# Procedure, shortened: as §1
# [7] = molecular target: SPI1 (Homo sapiens, UniProt P17947 1-270); details: protein: recombinant; tags: N-terminal GST; dsDNA, one strand shown
# Procedure, shortened: as §1
# [8] = molecular target: SPIB (Homo sapiens, UniProt Q01892 1-262); details: protein: recombinant; tags: N-terminal GST; dsDNA, one strand shown
# Chain of SPIB (Q01892 whole entry): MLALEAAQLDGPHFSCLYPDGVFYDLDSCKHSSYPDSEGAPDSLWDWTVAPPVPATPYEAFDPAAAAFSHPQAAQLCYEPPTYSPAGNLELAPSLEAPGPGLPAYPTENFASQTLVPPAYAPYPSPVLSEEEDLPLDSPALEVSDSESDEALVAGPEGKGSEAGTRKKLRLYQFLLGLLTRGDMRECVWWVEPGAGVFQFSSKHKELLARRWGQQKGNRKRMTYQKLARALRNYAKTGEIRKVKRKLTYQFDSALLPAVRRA
# Procedure, shortened: as §1
# [9] = molecular target: T6, ELK3 (Homo sapiens, UniProt P41970 1-407); details: protein: recombinant; tags: N-terminal GST; dsDNA, one strand shown
# T6 sequence: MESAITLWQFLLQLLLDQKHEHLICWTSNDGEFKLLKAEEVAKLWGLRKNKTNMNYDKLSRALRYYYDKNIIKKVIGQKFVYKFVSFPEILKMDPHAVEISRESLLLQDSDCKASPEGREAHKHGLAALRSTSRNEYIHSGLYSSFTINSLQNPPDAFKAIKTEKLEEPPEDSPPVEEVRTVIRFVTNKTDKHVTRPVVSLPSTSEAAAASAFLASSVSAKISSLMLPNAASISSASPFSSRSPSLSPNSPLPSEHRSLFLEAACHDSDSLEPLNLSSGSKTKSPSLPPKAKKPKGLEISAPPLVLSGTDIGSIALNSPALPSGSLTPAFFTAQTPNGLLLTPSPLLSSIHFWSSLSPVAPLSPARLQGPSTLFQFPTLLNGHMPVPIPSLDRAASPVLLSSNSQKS
# Procedure, shortened: as §1
# [10] = molecular target: T7, FEV (Homo sapiens, UniProt Q99581 1-238); details: protein: recombinant; tags: N-terminal GST; dsDNA, one strand shown
# T7 sequence: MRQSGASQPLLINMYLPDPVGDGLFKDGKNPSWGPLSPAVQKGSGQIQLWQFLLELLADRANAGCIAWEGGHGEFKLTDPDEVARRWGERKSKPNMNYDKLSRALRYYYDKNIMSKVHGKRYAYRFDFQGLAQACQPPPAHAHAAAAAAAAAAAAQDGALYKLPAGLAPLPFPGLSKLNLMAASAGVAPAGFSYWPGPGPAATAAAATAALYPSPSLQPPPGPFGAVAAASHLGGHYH
# Procedure, shortened: as §1
# [11] = molecular target: ETV5 (Homo sapiens, UniProt P41161 1-510); details: protein: recombinant; tags: N-terminal GST; dsDNA, one strand shown
# Chain of ETV5 (P41161 whole entry): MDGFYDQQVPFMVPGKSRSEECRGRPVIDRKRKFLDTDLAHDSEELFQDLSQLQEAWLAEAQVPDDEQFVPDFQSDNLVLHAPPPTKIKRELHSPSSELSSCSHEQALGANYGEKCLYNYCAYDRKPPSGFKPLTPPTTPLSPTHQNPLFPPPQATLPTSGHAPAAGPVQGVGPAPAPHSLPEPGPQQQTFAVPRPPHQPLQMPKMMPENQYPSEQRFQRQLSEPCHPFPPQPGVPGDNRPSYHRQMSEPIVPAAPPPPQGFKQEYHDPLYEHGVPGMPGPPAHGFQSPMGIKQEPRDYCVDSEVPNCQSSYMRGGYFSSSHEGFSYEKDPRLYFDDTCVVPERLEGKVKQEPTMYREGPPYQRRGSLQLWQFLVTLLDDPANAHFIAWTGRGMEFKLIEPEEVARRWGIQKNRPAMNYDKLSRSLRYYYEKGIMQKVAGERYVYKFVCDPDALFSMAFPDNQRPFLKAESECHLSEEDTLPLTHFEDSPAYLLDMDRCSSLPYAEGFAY
# Procedure, shortened: as §1
# [12] = molecular target: HSF1 (Homo sapiens, UniProt Q00613 1-529); details: protein: recombinant; tags: N-terminal GST; chain copies: 3; dsDNA, one strand shown
# Chain of HSF1 (Q00613 whole entry): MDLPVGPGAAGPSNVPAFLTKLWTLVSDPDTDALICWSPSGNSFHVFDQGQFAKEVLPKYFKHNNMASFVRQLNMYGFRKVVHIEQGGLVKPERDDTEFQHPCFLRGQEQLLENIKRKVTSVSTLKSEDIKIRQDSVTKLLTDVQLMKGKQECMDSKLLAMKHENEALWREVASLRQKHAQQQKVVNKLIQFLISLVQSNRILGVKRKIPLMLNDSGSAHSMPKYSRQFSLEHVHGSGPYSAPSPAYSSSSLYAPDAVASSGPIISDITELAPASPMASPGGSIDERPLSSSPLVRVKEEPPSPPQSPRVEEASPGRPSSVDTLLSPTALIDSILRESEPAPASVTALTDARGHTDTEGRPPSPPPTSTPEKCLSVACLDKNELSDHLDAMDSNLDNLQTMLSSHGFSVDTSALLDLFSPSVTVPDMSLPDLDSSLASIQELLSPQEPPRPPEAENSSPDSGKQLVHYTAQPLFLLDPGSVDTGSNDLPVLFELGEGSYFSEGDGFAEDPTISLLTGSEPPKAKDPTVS
# Procedure, shortened: as §1
# [13] = molecular target: T8, SPIC (Homo sapiens, UniProt Q8N5J4 1-248); details: protein: recombinant; tags: N-terminal GST; dsDNA, one strand shown
# T8 sequence: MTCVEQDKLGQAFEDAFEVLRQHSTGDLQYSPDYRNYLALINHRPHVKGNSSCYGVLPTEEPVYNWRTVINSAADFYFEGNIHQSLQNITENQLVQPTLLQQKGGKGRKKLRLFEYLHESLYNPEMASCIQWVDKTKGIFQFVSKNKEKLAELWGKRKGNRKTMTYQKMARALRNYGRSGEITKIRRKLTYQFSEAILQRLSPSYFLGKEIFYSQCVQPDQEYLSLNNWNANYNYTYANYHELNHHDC
# Procedure, shortened: as §1
# [14] = molecular target: ELF4 (Homo sapiens, UniProt Q99607 1-663); details: protein: recombinant; tags: N-terminal GST; dsDNA, one strand shown
# Chain of ELF4 (Q99607 whole entry): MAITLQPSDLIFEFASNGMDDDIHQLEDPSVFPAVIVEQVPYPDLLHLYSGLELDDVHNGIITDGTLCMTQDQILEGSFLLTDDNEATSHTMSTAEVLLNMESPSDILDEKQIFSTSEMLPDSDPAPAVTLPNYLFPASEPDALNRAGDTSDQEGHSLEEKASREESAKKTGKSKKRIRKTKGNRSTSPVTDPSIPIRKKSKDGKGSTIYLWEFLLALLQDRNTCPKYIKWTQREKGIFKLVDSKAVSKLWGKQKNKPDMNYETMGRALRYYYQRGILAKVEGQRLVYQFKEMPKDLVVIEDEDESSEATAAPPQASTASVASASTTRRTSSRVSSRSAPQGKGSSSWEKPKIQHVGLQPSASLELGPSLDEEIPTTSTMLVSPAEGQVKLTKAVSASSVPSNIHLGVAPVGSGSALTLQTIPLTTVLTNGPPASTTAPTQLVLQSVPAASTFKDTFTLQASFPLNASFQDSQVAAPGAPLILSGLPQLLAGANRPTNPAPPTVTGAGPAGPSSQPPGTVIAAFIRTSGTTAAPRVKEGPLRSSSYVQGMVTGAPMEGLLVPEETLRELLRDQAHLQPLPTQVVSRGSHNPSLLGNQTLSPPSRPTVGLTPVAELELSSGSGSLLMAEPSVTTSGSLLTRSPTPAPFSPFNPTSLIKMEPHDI
# Procedure, shortened: as §1
# [15] = molecular target: T9, ELK4 (Homo sapiens, UniProt P28324-2 1-405); details: protein: recombinant; tags: N-terminal GST; dsDNA, one strand shown
# T9 sequence: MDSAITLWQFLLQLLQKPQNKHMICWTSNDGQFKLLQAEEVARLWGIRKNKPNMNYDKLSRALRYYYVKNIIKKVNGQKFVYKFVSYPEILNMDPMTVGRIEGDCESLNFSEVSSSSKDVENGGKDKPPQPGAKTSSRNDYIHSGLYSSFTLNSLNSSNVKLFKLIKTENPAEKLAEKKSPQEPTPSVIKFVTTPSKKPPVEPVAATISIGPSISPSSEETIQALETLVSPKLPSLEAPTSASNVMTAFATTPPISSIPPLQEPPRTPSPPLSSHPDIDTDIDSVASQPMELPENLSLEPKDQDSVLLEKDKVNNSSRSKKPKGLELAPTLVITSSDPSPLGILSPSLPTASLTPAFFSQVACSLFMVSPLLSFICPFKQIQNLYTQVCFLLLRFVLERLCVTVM
# Procedure, shortened: as §1
# [16] = molecular target: T10, ETV2 (Homo sapiens, UniProt O00321 1-342); details: protein: recombinant; tags: N-terminal GST; dsDNA, one strand shown
# T10 sequence: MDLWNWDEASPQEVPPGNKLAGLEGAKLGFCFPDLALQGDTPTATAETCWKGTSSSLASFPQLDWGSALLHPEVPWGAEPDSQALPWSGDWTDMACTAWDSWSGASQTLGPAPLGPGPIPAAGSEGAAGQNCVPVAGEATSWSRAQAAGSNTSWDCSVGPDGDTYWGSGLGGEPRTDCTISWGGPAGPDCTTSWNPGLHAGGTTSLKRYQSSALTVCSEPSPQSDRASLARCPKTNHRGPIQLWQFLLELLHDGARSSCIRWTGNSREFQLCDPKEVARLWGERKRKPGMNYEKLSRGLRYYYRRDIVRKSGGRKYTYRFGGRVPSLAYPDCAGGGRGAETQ
# Procedure, shortened: as §1
# [17] = molecular target: T11, ELF3 (Homo sapiens, UniProt P78545 1-371); details: protein: recombinant; tags: N-terminal GST; dsDNA, one strand shown
# T11 sequence: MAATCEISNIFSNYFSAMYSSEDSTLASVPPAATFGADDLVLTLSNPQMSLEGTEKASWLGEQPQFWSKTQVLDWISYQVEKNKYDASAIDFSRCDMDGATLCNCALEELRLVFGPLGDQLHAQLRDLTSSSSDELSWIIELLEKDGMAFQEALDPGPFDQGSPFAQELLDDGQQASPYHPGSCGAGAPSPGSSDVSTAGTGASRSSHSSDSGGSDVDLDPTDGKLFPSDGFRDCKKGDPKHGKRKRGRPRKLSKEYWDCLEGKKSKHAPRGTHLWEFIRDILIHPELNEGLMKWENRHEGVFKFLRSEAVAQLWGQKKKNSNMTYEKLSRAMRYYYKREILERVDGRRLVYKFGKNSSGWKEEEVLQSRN
# Procedure, shortened: as §1
# [18] = molecular target: CRX (Homo sapiens, UniProt O43186 1-299); details: protein: recombinant; tags: N-terminal GST; dsDNA, one strand shown
# Chain of CRX (O43186 whole entry): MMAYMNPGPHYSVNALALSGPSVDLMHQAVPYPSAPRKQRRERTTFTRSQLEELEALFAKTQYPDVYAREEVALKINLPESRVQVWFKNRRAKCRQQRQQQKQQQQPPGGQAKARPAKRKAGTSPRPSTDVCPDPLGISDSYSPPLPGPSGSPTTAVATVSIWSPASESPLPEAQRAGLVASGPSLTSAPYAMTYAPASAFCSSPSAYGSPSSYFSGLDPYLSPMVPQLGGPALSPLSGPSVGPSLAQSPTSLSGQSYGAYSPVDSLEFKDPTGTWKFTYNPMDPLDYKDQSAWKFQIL
# Procedure, shortened: as §1
# [19] = molecular target: ETV1 (Homo sapiens, UniProt P50549 1-477); details: protein: recombinant; tags: N-terminal GST; dsDNA, one strand shown
# Chain of ETV1 (P50549 whole entry): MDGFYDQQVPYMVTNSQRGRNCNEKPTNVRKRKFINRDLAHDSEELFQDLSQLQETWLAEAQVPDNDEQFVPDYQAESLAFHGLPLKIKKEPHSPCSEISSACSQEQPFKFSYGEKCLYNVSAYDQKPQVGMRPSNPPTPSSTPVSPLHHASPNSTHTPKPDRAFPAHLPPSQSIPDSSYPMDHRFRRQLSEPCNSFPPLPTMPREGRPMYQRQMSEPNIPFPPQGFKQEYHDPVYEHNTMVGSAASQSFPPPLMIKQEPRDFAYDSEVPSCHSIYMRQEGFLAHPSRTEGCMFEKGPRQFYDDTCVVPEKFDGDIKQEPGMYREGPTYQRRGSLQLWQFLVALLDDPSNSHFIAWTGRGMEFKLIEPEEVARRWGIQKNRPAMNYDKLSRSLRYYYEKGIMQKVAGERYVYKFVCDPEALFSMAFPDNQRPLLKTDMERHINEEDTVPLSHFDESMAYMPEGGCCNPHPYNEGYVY
# Procedure, shortened: as §1
sequence,measurement,setting,value
TCCATT,binding signal,[1],"1.34 fold enrichment (6-mer frequency, TF over GST control)"
same,binding signal,[2],"1.16 fold enrichment (6-mer frequency, TF over GST control)"
same,binding signal,[3],"1.3 fold enrichment (6-mer frequency, TF over GST control)"
same,binding signal,[4],"1.31 fold enrichment (6-mer frequency, TF over GST control)"
same,binding signal,[5],"1.26 fold enrichment (6-mer frequency, TF over GST control)"
same,binding signal,[6],"1.27 fold enrichment (6-mer frequency, TF over GST control)"
same,binding signal,[7],"1.33 fold enrichment (6-mer frequency, TF over GST control)"
same,binding signal,[8],"1.39 fold enrichment (6-mer frequency, TF over GST control)"
same,binding signal,[9],"1.26 fold enrichment (6-mer frequency, TF over GST control)"
same,binding signal,[10],"1.31 fold enrichment (6-mer frequency, TF over GST control)"
same,binding signal,[11],"1.36 fold enrichment (6-mer frequency, TF over GST control)"
same,binding signal,[12],"1.4 fold enrichment (6-mer frequency, TF over GST control)"
same,binding signal,[13],"1.31 fold enrichment (6-mer frequency, TF over GST control)"
same,binding signal,[14],"1.29 fold enrichment (6-mer frequency, TF over GST control)"
same,binding signal,[15],"1.37 fold enrichment (6-mer frequency, TF over GST control)"
same,binding signal,[16],"1.19 fold enrichment (6-mer frequency, TF over GST control)"
same,binding signal,[17],"1.27 fold enrichment (6-mer frequency, TF over GST control)"
same,binding signal,[18],"1.35 fold enrichment (6-mer frequency, TF over GST control)"
same,binding signal,[19],"1.26 fold enrichment (6-mer frequency, TF over GST control)"
